CYP2C19 act = activators of human cytochrome P450 2C19; P33261; recombinant CYP2C19, luciferin-H EGE luminescence; stronger effect = higher value; 0 = fully inhibited enzyme, 1 = untreated enzyme; activation factor at 5 µM; 96,000 tested, under 10 active; AID 1025;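 active means activation factor of at least 2 at 5 µM in the primary screen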;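 further: 0 = wells with 2.5 mM tranylcypromine and 1 = vehicle-only wells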
PLAP activator = activators of human placental alkaline phosphatase | P05187 | purified PLAP enzyme, luminescent substrate read-out; stronger effect = higher value | activation fold at 20 µM | 1.2% of 96,000 active | AID 696; in the data active means activation fold above about 2
CYP2C9 act = activators of human CYP2C9 | P11712 | recombinant CYP2C9, luciferin-H conversion, luminescence; stronger effect = higher value; factor 1 = untreated enzyme, 0 = blocked | activation factor at 5 µM | 1.4% of 96,000 active;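 active means activation factor of 2 or more for CYP2C9 at a 5 µM dose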;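 further: 0 = sulfaphenazole-blocked wells and 1 = vehicle-only wells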
Target sequence (P11712 whole entry, looked up): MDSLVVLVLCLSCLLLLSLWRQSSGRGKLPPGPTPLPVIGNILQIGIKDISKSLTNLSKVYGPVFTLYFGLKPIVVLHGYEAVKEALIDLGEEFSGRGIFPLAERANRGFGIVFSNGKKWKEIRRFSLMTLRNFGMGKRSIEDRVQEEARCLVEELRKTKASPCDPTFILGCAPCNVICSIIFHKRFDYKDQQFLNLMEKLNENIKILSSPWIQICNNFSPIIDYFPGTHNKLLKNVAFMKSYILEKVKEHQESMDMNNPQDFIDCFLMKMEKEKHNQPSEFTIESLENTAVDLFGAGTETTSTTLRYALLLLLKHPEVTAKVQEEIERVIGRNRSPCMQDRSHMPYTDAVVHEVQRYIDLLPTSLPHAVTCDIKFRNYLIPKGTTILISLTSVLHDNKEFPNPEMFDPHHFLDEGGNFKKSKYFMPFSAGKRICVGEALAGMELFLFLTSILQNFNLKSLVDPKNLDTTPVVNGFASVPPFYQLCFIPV
CYP2C19 inhib = human CYP2C19 inhibition; CYP2C19 Supersomes, luciferin-H EGE luminescence, 30 min; inhibition, % at 5 µM; P33261; 21% of 96,000 active;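 active means CYP2C19 inhibition above a set limit at 5 µM in the primary screen, cut at about 50% in these data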;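 further: plate controls were negative control wells for no effect and 2.5 mM tranylcypromine positive control for full effect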
CYP2C9 inhib = blocks human cytochrome P450 2C9; P11712; CYP2C9 Supersomes, luciferin-H conversion, luminescence; inhibition, % at 5 µM; 20% of 96,000 active; AID 777;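 active means blocking of liver enzyme CYP2C9 beyond about 50% at 5 µM, limit read from the data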
* = called active by the depositor; . = no result given. In the library only some 31% were active in any assay of this set; here they are far more common.

SMILES	CYP2C19 act	PLAP activator	CYP2C9 act	CYP2C19 inhib	CYP2C9 inhib
Cc1cc(C)nc(N2CCCC(C(=O)Nc3ccc4nc(C)c(C)nc4c3)C2)n1 (stereo unspecified)	0.9	1.5	1.2	5	-17
COc1cccc(OC)c1OCCCCN1CCCC1	1	0.9	1.1	1	-10
CCOC(=O)C1CCN(c2c(NC3CCCc4ccccc43)c(=O)c2=O)CC1 (stereo unspecified)	1.1	1.1	1	-13	2
COCc1nc2ccccc2n1Cc1ccccc1	0.2	1	0.7	79*	32
CCc1ccccc1NC(=O)C1CC(c2ccc(F)cc2)=NO1 (stereo unspecified)	0.2	0.8	1.4	83*	-40
CCCSC1=C(C#N)C(c2ccc(Cl)cc2Cl)CC(=O)N1 (stereo unspecified)	0.6	1.1	0.3	37	67*
Cc1ccc(Nc2nc(N)nc(CN3CCN(c4ccccc4F)CC3)n2)cc1	1	1.4	0.9	5	7
Cc1c(NC(=O)CSc2nc3ccccc3n2C)c(=O)n(-c2ccccc2)n1C	1	1.2	2.1*	1	-106
Nc1nc(CN2CCc3ccccc3C2)nc(Nc2ccccc2)n1	0.5	1.5	0.5	47	52*
Cc1ccc2ccc(S(=O)(=O)n3nc(C)cc3C)cc2c1	0.4	1.2	1.2	61*	-16
Cc1ccccc1OC(=O)C1C(c2ccccc2)C(C(=O)O)C1c1ccccc1 (stereo unspecified)	1.1	1.2	1	-6	2
CCOc1ccc(OCC)c(N=c2oc3c(C)ncc(CO)c3cc2C(N)=O)c1	1	1	0.8	-2	21
Cc1c(C(=O)NCc2ccc3c(c2)OCO3)oc2ccc(Br)cc12	1	1.3	0	-1	97*
O=S(=O)(NCc1ccco1)c1cccc(S(=O)(=O)N2CCCCC2)c1	0.6	0.9	0.9	35	9
COC(=O)CSc1nnc(-c2ccc(S(=O)(=O)NCc3cccs3)cc2)o1	0.9	0.9	0.7	12	34
NC(=O)C1CCN(C2CC(=O)N(c3ccc(F)c(Cl)c3)C2=O)CC1 (stereo unspecified)	1	1	0.9	-3	8
Cc1ccc(C(=O)Nc2cccc(C(=O)O)c2)cc1S(=O)(=O)N1CCOCC1	1	1	1.1	2	-12
COc1ccc(/C=N/Nc2nc3ccccc3o2)cc1O	0.5	2.1*	0.5	51*	52*
COc1cc(/C=C2/C(=O)N=C(N)N2C)cc(OC)c1OC	0.9	1.6	0.9	7	5
COc1ccc(-n2c(SCC(=O)N3CCN(c4ccccc4)CC3)nc3c(c2=O)SCC3)cc1	0.4	1.6	0.3	57*	70*
CCCCNC(=O)c1cc2c(=O)n3cccc(C)c3nc2n(Cc2ccncc2)c1=N	0.4	1.5	0.6	65*	44
CCCCOC(=O)c1ccc(NC(=O)Nc2ccc(OC)c(OC)c2)cc1	0.8	1.2	0.6	16	39
CCOc1ccc(CCNS(=O)(=O)c2cnc[nH]2)cc1OCC	0.3	1.1	0.1	68*	94*
O=C(NCCCn1ccnc1)c1noc2c1CCCC2	0.3	0.9	0.2	69*	85*
Cc1c(C(=O)Nc2ccccn2)oc2ccccc12	0.7	0.9	0.7	34	30
SMILES	CYP2C19 act	PLAP activator	CYP2C9 act	CYP2C19 inhib	CYP2C9 inhib
Fc1ccc(Nc2nc(N3CCOCC3)c3ccccc3n2)cc1	0.2	1	0.3	76*	74*
O=S(=O)(CCc1nc2ccccc2o1)c1ccc2ccccc2c1	0.8	0.9	2.7*	17	-169
CCc1nn2cc(-c3ccccc3)nc2s1	0.1	0.8	0.4	88*	59*
COc1ccc2c(CC(=O)N3CCN(S(=O)(=O)c4cccs4)CC3)coc2c1	0.1	1.2	0.7	90*	34
O=c1c2ccccc2nc(-c2ccccc2)n1CCCN1CCOCC1	1.1	1.6	1.2	-14	-22
CC(CCc1ccccc1)NC(=O)c1cccs1 (stereo unspecified)	0.4	0.9	0.3	57*	72*
CSc1cc(/C=N/O)c(SC)s1	0.3	1	0.6	66*	44
CC(C)(C)NC(=O)C(c1ccco1)N(Cc1ccc(F)cc1)C(=O)c1snc(C(N)=O)c1N (stereo unspecified)	0.3	1.9	0.4	66*	56*
C/C(N)=C(/C#N)C(=O)COC(=O)CSc1ccccc1	0.5	1.6	0.6	48	40
CC(=O)Nc1ccc(S(=O)(=O)N2CCN(c3ccccn3)CC2)cc1	0.8	0.9	0.5	17	49
Nc1ncc(Br)cc1S(=O)(=O)NCCC(=O)Nc1cccc(Cl)c1	0.3	0.8	0.6	66*	41
Cc1nn(-c2ccccc2)c(Cl)c1C(=O)OC(C)C(=O)NC(=O)NC1CCCCC1 (stereo unspecified)	0.6	1.5	0.5	39	55*
COc1ccc(-c2noc(CN(C(=O)C(C)(C)C)C(C)C)n2)cc1	0.2	1.3	0.4	81*	57*
COc1ccc(OCCSc2nc3ccccc3n2CC(=O)O)cc1	1.2	0.9	1.2	-16	-20
CCCn1nnnc1SCC(=O)NCc1cccs1	0.3	0.9	1.1	73*	-6
CCOc1ccccc1CNc1ccc(N2CCOCC2)c(C(=O)O)c1	1	1.1	1	-2	1
CCN(C(=O)COC(=O)c1ccc(OCc2c(C)noc2C)cc1)c1ccccc1	0.9	1.7	0.7	5	31
Cc1nnc2ccc(N3CCOCC3)nn12	1.2	0.9	0.9	-19	10
COC(=O)C(C)Sc1nnc(Cc2cc(=O)[nH]c(=O)[nH]2)n1-c1cc(C)ccc1C (stereo unspecified)	1	1.2	1	1	-1
O=C(c1ccco1)N1CCN(C(c2ccccc2Cl)c2nnnn2Cc2ccco2)CC1 (stereo unspecified)	0.9	1.6	0.7	10	27
O=C(OCC(F)(F)F)c1cccc(COc2ccc3ccccc3c2)c1	0.5	0.6	0.4	52*	56*
Cc1cc(C)n2cc(CSc3nnc(N)s3)nc2n1	1.1	0.9	1.1	-6	-6
COc1cccc(C2/C(=C(\O)c3ccc(OC)c(OC)c3)C(=O)C(=O)N2c2cc(C)on2)c1 (stereo unspecified)	1.1	1.2	1.1	-13	-11
CC1(C)CC2CC(C)(CN2S(=O)(=O)c2ccc(N)cc2)C1 (stereo unspecified)	0.3	1	0.9	74*	9
CCN(CC)S(=O)(=O)c1ccc2oc(C(=O)NCc3ccc(F)cc3)c(C)c2c1	0.4	1.2	0.4	58*	59*
CCC(=O)Nc1ccc(N2CCCCC2)c(C(=O)Nc2ccccc2C)c1	0.5	1.1	0.8	53*	21
C=CCn1c(SCCOC)nc2c1c(=O)[nH]c(=O)n2C	1.1	0.9	0.9	-7	7
COc1ccc(NC(=S)N2CCC(c3nc4ccccc4[nH]3)CC2)c(OC)c1	0.8	1.3	0.4	22	59*
CC(=O)Nc1ccc(Oc2ncccn2)cc1	1.1	.	1.1	-14	-10
COc1ccc2nc(NC(=O)C3CCN(S(=O)(=O)c4cccc5nsnc45)CC3)sc2c1	0.5	1.2	0.9	48	9

Bioassay records: PubChem, Sanford-Burnham Center for Chemical Genomics
